Bioassay records as filed in PubChem.
G9a block = G9a (human) methyltransferase inhibition; Potency, µM (titrated, usually from 102 µM), inactives show at the highest dose activity, negative = inhibition, actives largely listed as inhibitors; G9a H3K9 monomethylation, AlphaScreen, 2 h; 8.8% of 350,000 active; AID 504332; Q96KQ7; further: on the % scale 0 is the no-effect control and ±100 the full control effect; nearly all actives have a fitted effect of over 75% in size
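Step 1: enzyme (final 20 nM) with compound, 15 min RT. Step 2: substrate peptide 500 nM and SAM 20 uM, 2 h RT. Step 3: anti-H3K9me1 antibody and AlphaScreen beads, 10 min, then plate read.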
JMJD2A Tudor = blocks the human JMJD2A Tudor domain. O75164. AlphaScreen JMJD2A-Tudor / H3K4me3 peptide binding. 4.4% of 390,000 active. Potency, µM (titrated, usually from 114 µM), inactives show at the top dose activity change, negative = inhibition, usual class: inhibitors. AID 504339; further: on the % scale 0 is the no-effect control and ±100 the full control effect; nearly all actives have a fitted effect of over 50% in size
HP1b chromo inh = HP1-beta chromodomain-methylated histone interaction inhibition; P83916; AlphaScreen HP1-beta / biotin-H3K9me3 peptide binding; Potency, µM (top dose mostly 114 µM), for the others: at the highest dose activity change, negative = inhibition, most hits filed as inhibitors; 0.56% of 390,000 active; AID 540317; further: nearly all actives have a fitted effect of over 70% in size
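HP1-beta protein (50 nM final) preincubated 30 min at room temperature with biotinylated H3(1-18)K9me3 peptide (50 nM) in PBS pH 7.4, 0.01% Tween-20, then compound added for 30 min. AlphaScreen streptavidin donor/nickel chelate acceptor beads (10 ug/mL final), 30 min dark, luminescence read.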
Sfp inh = blocks B. subtilis Sfp PPTase activity. 3.5% of 310,000 active. Q9F4F7. Biochemical Sfp PPTase activity, qHTS. AID 1490. Potency, µM, inactives show largest response in the series, negative = inhibition, actives largely listed as inhibitors;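 further: the enzyme is Sfp with the accession as filed and its product quenches rhodamine fluorescence; 0% = enzyme reaction without inhibitor and -100% = no enzyme wells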
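Step 1, compound plus 15 nM Sfp-PPTase, 15 min, room temperature. Step 2, add rhodamine-CoA (5 uM) and BHQ-2-YbbR (12.5 uM). Step 3, read 525/598 nm fluorescence at 0 and 30 min.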
L3MBTL1 block = blocks human L3MBTL1; Potency, µM (highest dose often 57.1 µM), inactives show at the highest dose activity, negative = inhibition, hits mostly inhibitors; AlphaScreen L3MBTL1–H3K9me1 peptide binding; AID 485360; 0.66% of 230,000 active; further: on the % scale 0 is the no-effect control and ±100 the full control effect; nearly all actives have a fitted effect of over 60% in size
Target sequence (Q9Y468 whole entry, looked up): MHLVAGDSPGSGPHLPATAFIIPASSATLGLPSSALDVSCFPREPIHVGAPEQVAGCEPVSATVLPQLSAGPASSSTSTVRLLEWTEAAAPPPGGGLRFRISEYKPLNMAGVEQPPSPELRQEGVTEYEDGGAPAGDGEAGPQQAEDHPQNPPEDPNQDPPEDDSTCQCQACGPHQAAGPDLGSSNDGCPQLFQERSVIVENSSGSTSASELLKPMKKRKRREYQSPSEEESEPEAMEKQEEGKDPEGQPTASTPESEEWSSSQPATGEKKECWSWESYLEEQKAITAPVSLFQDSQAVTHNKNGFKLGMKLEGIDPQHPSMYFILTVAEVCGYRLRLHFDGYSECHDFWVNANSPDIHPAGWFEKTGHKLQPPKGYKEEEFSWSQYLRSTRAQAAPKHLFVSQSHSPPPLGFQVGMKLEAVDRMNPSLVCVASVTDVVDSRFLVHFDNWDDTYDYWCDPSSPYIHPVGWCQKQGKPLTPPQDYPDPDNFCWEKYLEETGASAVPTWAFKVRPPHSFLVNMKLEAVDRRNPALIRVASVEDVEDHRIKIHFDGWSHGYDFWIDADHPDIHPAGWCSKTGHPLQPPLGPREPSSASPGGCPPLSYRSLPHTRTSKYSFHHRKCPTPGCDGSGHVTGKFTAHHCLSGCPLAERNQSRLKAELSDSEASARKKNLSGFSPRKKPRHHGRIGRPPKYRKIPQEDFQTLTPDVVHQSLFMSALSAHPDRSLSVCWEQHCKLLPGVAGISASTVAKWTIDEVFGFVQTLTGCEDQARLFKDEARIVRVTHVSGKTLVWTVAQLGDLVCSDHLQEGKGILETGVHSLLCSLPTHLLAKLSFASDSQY
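AlphaScreen assay: L3MBTL1 (50 nM final) was preincubated 30 min at room temperature with biotinylated H3(1-15)K9me1 peptide (75 nM final), then 30 min with library compounds; streptavidin donor and nickel chelate acceptor beads (10 ug/mL final) added, 30 min dark.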
BAZ2B block = inhibitors of human BAZ2B bromodomain. AlphaScreen BAZ2B-H3K14Ac peptide displacement. 4.4% of 360,000 active. Q9UIF8. Potency, µM (titrated, usually from 114 µM), inactives show top-dose activity change, negative = inhibition, usual class: inhibitors; further: on the % scale 0 is the no-effect control and ±100 the full control effect; nearly all actives have a fitted effect of over 60% in size
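BAZ2B (50 nM) with biotin-H3(5-23)K14Ac peptide (50 nM) in PBS pH 7.4, 0.01% Tween-20, preformed 30 min, then compound 30 min at room temperature; top concentration 110uM. AlphaScreen streptavidin donor/nickel chelate acceptor beads (10 ug/mL final), 20 min dark, signal read.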
Active calls of the source: *; ? = inconclusive; . = not tested or not shown; ! = not active in a repeat; [ ] = another dose, or the depositor's remark. Sampled rows, rich in hits. Any-hit rate of the full collection: about 12%. The call rests on the fitted dose curve; in most records, active means well fitted curve in the direction sought with a large enough effect; inconclusive means small, poorly fitted or top-dose-only effect, or another doubt; inactive means no such curve, though single readings can be large; an effect the other way counts as inactive or inconclusive. Potency means the concentration at half of the fitted maximal effect.

SMILES | G9a block | JMJD2A Tudor | HP1b chromo inh | Sfp inh | L3MBTL1 block | BAZ2B block
COC(=O)c1ccc(NC(=S)NCCCn2ccnc2)cc1 | -10% | -23% | 4% | 13% | -6% | 79µM*
COc1ccccc1CNC(=O)[C@H](C)NC(=O)[C@@H]1Cc2ccccc2CN1 | ? | -3% | 69% | 11% | . | -19%
COC1CCCN(Cc2c(C(=O)N3CCN(C4CCCCC4)CC3)nc3ccccn23)C1 (configuration not stated) | 79µM* | -12% | 26% | 12% | . | ?
COC(=O)c1sc(NC(=O)c2ccc(Cn3cc(Cl)cn3)o2)c(C#N)c1C | 7.9µM* | ? | -41% | 16µM* | -14% | -37%
C=CCn1c(-c2cccc(Cl)c2)n[nH]c1=S | 2.8µM* | 10µM* | 6% | 9% | -3% | 5%
Cc1n[nH]c(=O)n1-c1ccc(C(C)(C)C)cc1 | 18% | -11%[11.4 µM] | 9% | 21% | . | -1%
O=C(COc1cc(F)ccc1[N+](=O)[O-])Nc1ccc(N2CCCCC2)cc1 | ? | 40µM* | ? | . | ? | 32µM*
Cc1cc(O)c(C=Nc2ccc(N3CCOCC3)cc2)c(C)c1Cl | 8.9µM* | -16% | 0% | -13% | 3% | ?
COc1cc(NC(=O)CCN2CCN(Cc3ccccc3)CC2)cc(OC)c1 | -3%[59 µM] | -5% | 13% | -10% | . | -31%
O=C(NCC1CC1)c1ccc2c3n(nc2c1)-c1ccc(Cl)cc1CO3 | . | -27% | 28% | . | . | .
Cc1cc(NC(=O)CN2C(=O)NC3(CCCCC3)C2=O)ccc1N1CCCC1 | 8.9µM* | -20% | 2% | . | -3% | -31%
COCCNC(=O)C1(C(F)(F)F)C/C(=C\CCO)CCCO1 (configuration not stated) | . | -10% | 22% | 21% | . | .
Cc1[nH]c2ccccc2c1/C=N/NC(=O)CNC(=O)c1ccco1 | . | -8% | 12% | 5% | 7% | -7%
Cn1cc(S(=O)(=O)N2CCCCC2)cc1C(=O)N1CCN(c2ccccc2F)CC1 | 7%[59 µM] | -23% | 17%[57 µM] | . | . | -14%
CN1CCC(Oc2ccc(Sc3ccccc3)cc2)CC1 | -6%[59 µM] | -24% | 16% | -9% | -9% | -21%
COc1ccc(S(=O)(=O)CCC(=O)N2CCN(c3ccc([N+](=O)[O-])cc3)CC2)cc1 | 17% | -23% | -2% | 11% | . | -14%[57.1 µM]
COc1cccc(CNC(=O)CN(c2ccc(C(C)C)cc2)S(=O)(=O)c2c(C)n[nH]c2C)c1 | 12%[59 µM] | -28% | 26% | . | . | .
O=C(COC(=O)c1cc(-c2ccc(Cl)s2)nc2ccccc12)NCc1ccco1 | ? | -5% | 28% | 13µM* | . | -4%
Cc1cn(S(=O)(=O)c2ccc(F)c(Cl)c2)cn1 | 4%[59 µM] | -7% | 55% | . | . | -18%
O=[N+]([O-])c1cccnc1N1CCN(c2ccccc2F)CC1 | ? | 50µM* | ? | 1% | ? | ?
COc1ccccc1N1C(=N)S/C(=C\c2ccc(-c3ccccc3C(=O)O)o2)C1=O | 16µM* | ? | -13% | ? | ? | ?
O=[N+]([O-])c1ccccc1/C=N/N1CCN(c2ccncc2S(=O)(=O)N2CCCCC2)CC1 | ? | 35µM* | ? | -7% | -29% | 32µM*
O=C(c1cc(-c2ccco2)on1)N1CCCc2ccccc21 | 13µM* | 56µM* | -8% | -5% | 0% | ?
Cc1ccc(N2CCN(c3nc4ccc(C)cc4n4nnnc34)CC2)c(C)c1 | 16%[59 µM] | 20% | 80% | . | . | 3%
O=C(O)CCCNS(=O)(=O)c1ccc(NCc2ccccc2)c(C(=O)O)c1 | 22µM* | -9% | 40% | -5% | -1% | -36%
SMILES | G9a block | JMJD2A Tudor | HP1b chromo inh | Sfp inh | L3MBTL1 block | BAZ2B block
Cc1cc2c(c(C)c1Cl)C(c1ccc3c(c1)OCO3)CC(c1ccccc1)O2 (configuration not stated) | . | -21% | -5% | -15% | . | .
CCOC(=O)C1CCN(Cc2nc(-c3ccc(OC)c(OC)c3)no2)CC1 | -7%[59 µM] | -11% | 20% | 2% | -4% | 1%
COc1ccc(N=Cc2c(O)n(-c3cccc(C)n3)c(=O)c3ccccc23)cc1 | ? | 0%[57.1 µM] | 20% | -6% | -7% | -33%
Cc1ccc(-n2[nH]c3c4c(ccc3c2=O)C(=O)c2ccccc2C4=O)cc1 | 2.8µM* | -11% | -14% | 10% | 0% | -13%
CCN(CC)c1cc2c(cc1F)c(=O)c(S(=O)(=O)c1ccc(C)cc1)cn2Cc1ccc(F)cc1 | 0%[59 µM] | 5% | 41% | . | . | 2%
O=C(CS(=O)(=O)c1cccc2nsnc12)NCc1ccccc1Cl | 0%[59 µM] | -20% | 30%[57 µM] | . | . | 1%
C[C@H](NC(=O)OC(C)(C)C)c1nnc(SCc2c(F)cccc2Cl)o1 | 2%[59 µM] | -4% | 45% | . | . | 89µM*
CCCC1([C@H](O)C/C=C/[C@H]2[C@H](O)CC(=O)[C@@H]2CCCCCCC(=O)OC)CCC1 | . | . | . | -14% | . | .
C#CCOCCOCCOCCNc1nc(N2CCOCC2)nc(N2CCN(C(=O)[C@H](CCCCN)n3cc([C@@H](N)CO)nn3)CC2)n1 | -30%[12.7 µM] | 79µM* | 17% | -11% | -4% | 50µM*
CCOC(=O)N1CCN(C(=O)c2ccc3c(=O)n(-c4ccccc4F)c(=S)[nH]c3c2)CC1 | 50µM* | -12% | 77% | -9% | 7% | -15%
O=C(CSc1n[nH]c(-c2cccnc2)n1)Nc1ccccc1 | 12%[59 µM] | -5% | 53% | -4% | 6% | 11%
COCc1cc(C)nc(N/N=C/c2ccc(-c3ccc(Cl)cc3[N+](=O)[O-])o2)c1C#N | 40µM* | -34% | -5% | ? | -9% | ?
O=C(O)c1[nH]c2ccccc2c1NS(=O)(=O)c1ccc(F)cc1 | 71µM* | -21% | 2% | 7% | . | ?
O=C(NCc1cccs1)c1ccc(CSc2nc3cccnc3n2Cc2ccccc2F)cc1 | 2.5µM* | 5.6µM* | ? | . | . | 8.9µM*
Cn1nnnc1NCc1ccc(Cl)cc1 | 19%[59 µM] | -7% | 34% | 22% | . | -17%
O=C(NCc1ccc2c(c1)CCN2C(=O)c1ccccc1)c1cc2ccccc2[nH]1 | -24%[59 µM] | -17% | 27% | . | . | ?
CC1CCCCN1C(=O)CSc1nnc(-c2ccccc2Cl)o1 (configuration not stated) | 13µM* | -4% | -10% | . | . | 3%
NC(=O)c1ccc[n+](CC(=O)c2ccc(Br)cc2)c1 | -1% | -22% | 48% | 6% | -17% | 2%
Cc1nc(/C(=N/O)C(N)=O)cs1 | 13µM* | -15%[11.4 µM] | 9% | 56µM* | -23% | 50µM*
O=C(NCc1n[nH]c(=S)n1-c1cccc(C(F)(F)F)c1)c1ccc(S(=O)(=O)N2CCCC2)cc1 | 13µM* | -32% | 34% | -14% | . | 15%
COC(=O)c1sc(=S)n(-c2cccc(Cl)c2)c1N | 30%[0.501 µM] | -36% | -31% | 32µM* | 1% | -4%
CCCCn1c(SCC(=O)Nc2nnc(C)s2)nnc1-c1ccoc1C | 14%[59 µM] | 10% | 12% | 13% | 0% | 0%
